# Test results from PubChem BioAssay (NCATS).
# Values without a mark were called inactive. Inconclusive results are not listed. Calls of active or inactive are those of the source. Calls follow the shape of the dose curve; as a rule, active = well fitted curve in the direction sought with a large enough effect; inconclusive = small, poorly fitted or top-dose-only effect, or another doubt; inactive = no such curve, though single readings can be large; an effect the other way counts as inactive or inconclusive. Where a SMILES comes first, the peptide text is derived from it. The star is where a group is joined. AFC = O=c1cc(C(F)(F)F)c2ccc(N*)cc2o1
# Test system: not listed separately
# Assay: Primary fluorescence-based thiol-reactive (MSTI) qHTS assay for identification of artifact compounds. (AID 1845221); also: nearly all actives have a fitted effect of over 65% in size;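 as to activity change, negative = thiol reactive: thiol-reactive compounds lower the probe fluorescence signal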
# Details: MSTI thiol-reactivity probe, 1 h; series mostly up to 53.8 µM; activity change, negative = thiol reactive: at the top concentration
# Procedure, shortened: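 Compounds were incubated 1 h at room temperature in the dark with the MSTI probe (4 uM) in PBS pH 7.4, 2% DMSO. Signals were normalized between Acetyl-MSTI and MSTI.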
# Potency is read from the fitted curve at half-maximal effect.
Structure (SMILES),"activity change, negative = thiol reactive",Potency
CO[C@H]1O[C@@H]2O[C@]3(C)CC[C@H]4[C@H](C)CC[C@@H]([C@H]1C)[C@@]24OO3,28.5%,–
COc1ccc2cc(C(C)C(=O)Oc3ccc(C(N)=S)cc3)ccc2c1 (stereo unspecified),223%,–
CS(=O)(=O)c1ccc(-c2nnc(/C=C/c3nnc(-c4ccc(C#N)cc4)o3)n2-c2ccccc2Cl)nc1,-9.55%,–
CC(Nc1ncnc2nc[nH]c12)c1cc2cccc(Cl)c2c(=O)n1-c1ccccc1 (stereo unspecified),94.5%,–
COC(C(=O)N1Cc2[nH]nc(NC(=O)c3ccc(N4CCN(C)CC4)cc3)c2C1)c1ccccc1 (stereo unspecified),104%,–
COc1cc2nc(N3CCC(N4CCCCC4)CC3)nc(NC3CCCCCC3)c2cc1OC,-9.66%,–
Cc1cnc(Nc2ccc(F)cc2Cl)nc1-c1c[nH]c(C(=O)NC(CO)c2cccc(Cl)c2)c1 (stereo unspecified),–,2.67 µM (active)
CC(NC(=O)C(O)C(C)C)C(=O)NC1C(=O)N(C)CCc2ccccc21 (stereo unspecified),-21%,–
Cc1ccc(-c2ccc3c(ccc4sc5c(c43)NC[C@@H](C)NC5=O)n2)cn1,5.24%,–
CNC(=O)c1ccccc1Nc1nc(Nc2ccc3c(c2OC)CCC[C@@H](N2CCN(CCO)CC2)C3)ncc1Cl,248%,–
CC1(c2nc3c(C(N)=O)cccc3[nH]2)CCCN1 (stereo unspecified),-8.31%,–
CC(=O)OC1C(=O)C2(C)C(O)CC3OCC3(OC(C)=O)C2C(OC(=O)c2ccccc2)C2(O)CC(OC(=O)C(O)C(NC(=O)c3ccccc3)c3ccccc3)C(C)=C1C2(C)C (stereo unspecified),77.5%,–
CCOc1ccc(NC(=S)N2CCC(C(O)(c3ccccc3)c3ccccc3)CC2)cc1,247%,–
CC(=O)N[C@@H](Cc1c[nH]c2ccccc12)C(=O)N[C@@H](CCC(=O)O)C(=O)N[C@@H](Cc1cnc[nH]1)C(=O)N[C@@H](CC(=O)O)C(=O)Nc1ccc2c(C(F)(F)F)cc(=O)oc2c1 (Ac-WEHD-{AFC}),79.4%,–
COc1ccc(CNC(=O)c2sc3nc(C)cc(C)c3c2N)cc1,-8.94%,–
C[C@@H]1C[C@@H]2O[C@H]2/C=C\C=C\C(=O)Cc2c(Cl)c(O)cc(O)c2C(=O)O1,-7.51%,–
O=C(Nc1ccc(S(=O)(=O)Nc2nccs2)cc1)C(c1ccccc1)c1ccccc1,163%,–
Cc1ccc(S(=O)(=O)Cc2nc(-c3ccc(C(=O)NCc4cccnc4)cc3)oc2C)cc1,243%,–
COc1cc2nc(N3CCCC3)nc(NCCCCCN3CCCC3)c2cc1OC,-9.73%,–
CC(NC(=O)CCc1nc2ccccc2c(=O)[nH]1)c1ccccc1 (stereo unspecified),-6.89%,–
CN(C)CCCCC(=O)Nc1ccc(NC(=S)NC(=O)c2ccc(C(C)(C)C)cc2)cc1,-10%,–
COC(=O)N[C@H](C(=O)N1[C@@H]2CC[C@@H](C2)[C@H]1c1nc2ccc(-c3ccc4c(c3)C(F)(F)c3cc(-c5cnc([C@@H]6CCC7(CC7)N6C(=O)[C@@H](NC(=O)OC)C(C)C)[nH]5)ccc3-4)cc2[nH]1)C(C)C,33.7% [at 25.6 µM],–
O=C1OCC(c2ccccc2)=C1Cc1ccccc1,62.4%,–

# Test system: Nanoluciferase (engineered Oplophorus gracilirostris luciferase)
# Assay: Primary Nanoluciferase (NLuc) qHTS assay for identification of artifact compounds. (AID 1845222);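 as to activity, negative = inhibition: NLuc secreted into diluted conditioned medium of S16 cells; 0% = DMSO and -100% = no enzyme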
# Details: NLuc-conditioned medium, Nano-Glo luminescence, 5 min; series mostly up to 54.1 µM; activity, negative = inhibition: at the top concentration
# Procedure, shortened: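 Using secreted nanoluciferase in S16 culture medium (0.22 um filtered, 1:55 dilution), compounds were preincubated 15 min at RT. Signal was generated with Nano-Glo reagent (1:100) over 5 min.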
Structure (SMILES),"activity, negative = inhibition",Potency
CO[C@H]1O[C@@H]2O[C@]3(C)CC[C@H]4[C@H](C)CC[C@@H]([C@H]1C)[C@@]24OO3,-0.211%,–
COc1ccc2cc(C(C)C(=O)Oc3ccc(C(N)=S)cc3)ccc2c1 (stereo unspecified),0.201%,–
CC(Oc1ccc2[nH]nc(/C=C/c3cnn(CCO)c3)c2c1)c1c(Cl)cncc1Cl (stereo unspecified),1.06%,–
CS(=O)(=O)c1ccc(-c2nnc(/C=C/c3nnc(-c4ccc(C#N)cc4)o3)n2-c2ccccc2Cl)nc1,–,12 µM (active)
CCc1cnn2c(NCc3ccc[n+]([O-])c3)cc(N3CCCCC3CCO)nc12 (stereo unspecified),1.18%,–
N#Cc1ccc(-c2cnc3[nH]cc(NC(=O)c4cccnc4)c3c2)cc1,-17.4%,–
COC(C(=O)N1Cc2[nH]nc(NC(=O)c3ccc(N4CCN(C)CC4)cc3)c2C1)c1ccccc1 (stereo unspecified),-11%,–
CC(=O)SCC(=O)c1ccc(NS(=O)(=O)c2ccc(OCCCN(C)C)cc2)nc1,-13%,–
OC1CCC(Nc2ncc3nc(Nc4c(F)cc(F)cc4F)n([C@H]4CCOC4)c3n2)CC1 (stereo partly specified),-1.15%,–
COc1cc2nc(N3CCC(N4CCCCC4)CC3)nc(NC3CCCCCC3)c2cc1OC,4.4%,–
Cc1cnc(Nc2ccc(F)cc2Cl)nc1-c1c[nH]c(C(=O)NC(CO)c2cccc(Cl)c2)c1 (stereo unspecified),3.88%,–
CC(NC(=O)C(O)C(C)C)C(=O)NC1C(=O)N(C)CCc2ccccc21 (stereo unspecified),0.494%,–
Cc1ccc(-c2ccc3c(ccc4sc5c(c43)NC[C@@H](C)NC5=O)n2)cn1,4.01%,–
CNC(=O)c1ccccc1Nc1nc(Nc2ccc3c(c2OC)CCC[C@@H](N2CCN(CCO)CC2)C3)ncc1Cl,4.93%,–
CC1(c2nc3c(C(N)=O)cccc3[nH]2)CCCN1 (stereo unspecified),2.64%,–
O=[N+]([O-])c1cn2c(n1)OCC(OCc1ccc(OC(F)(F)F)cc1)C2 (stereo unspecified),-8.26%,–
NCc1c[nH]c(=S)n1[C@@H]1CCc2c(F)cc(F)cc2C1,-1.22%,–

Structure (SMILES),"activity, negative = inhibition",Potency
CCOc1ccc(NC(=S)N2CCC(C(O)(c3ccccc3)c3ccccc3)CC2)cc1,2.13%,–
CCCNc1ccc2ncc(-c3ccc4[nH]ncc4c3)n2n1,2.56%,–
CC(=O)N[C@@H](Cc1c[nH]c2ccccc12)C(=O)N[C@@H](CCC(=O)O)C(=O)N[C@@H](Cc1cnc[nH]1)C(=O)N[C@@H](CC(=O)O)C(=O)Nc1ccc2c(C(F)(F)F)cc(=O)oc2c1 (Ac-WEHD-{AFC}),4.37%,–
COc1ccc(CNC(=O)c2sc3nc(C)cc(C)c3c2N)cc1,-11.5%,–
C[C@@H]1C[C@@H]2O[C@H]2/C=C\C=C\C(=O)Cc2c(Cl)c(O)cc(O)c2C(=O)O1,-0.0016%,–
CCc1c(C)nc2c(-c3cnn(-c4cc(CO)ccn4)c3)c[nH]n2c1=O,-0.0181%,–
O=C(Nc1ccc(S(=O)(=O)Nc2nccs2)cc1)C(c1ccccc1)c1ccccc1,-6.3%,–
COc1cccc2cc3c(c(O[C@@H]4O[C@H](CO[C@@H]5O[C@H](CO)[C@@H](O)[C@H](O)[C@H]5O)[C@@H](O)[C@H](O)[C@H]4O)c12)C(C)OC3=O (stereo partly specified),-0.793% [at 25.7 µM],–
Cc1ccc(S(=O)(=O)Cc2nc(-c3ccc(C(=O)NCc4cccnc4)cc3)oc2C)cc1,-9.91%,–
COc1cc2nc(N3CCCC3)nc(NCCCCCN3CCCC3)c2cc1OC,-9.46%,–
CS(=O)(=O)NCC1CCC(Nc2nc3c(s2)CCSc2ccccc2-3)CC1 (stereo unspecified),3.34%,–
CC(NC(=O)CCc1nc2ccccc2c(=O)[nH]1)c1ccccc1 (stereo unspecified),-16.8%,–
CN(C)CCCCC(=O)Nc1ccc(NC(=S)NC(=O)c2ccc(C(C)(C)C)cc2)cc1,-6.45%,–
CCC1=CC2CN(C1)Cc1c([nH]c3ccccc13)[C@@](C(=O)OC)(c1cc3c(cc1OC)N(C)[C@H]1[C@@](O)(C(=O)OC)[C@H](OC(C)=O)[C@]4(CC)C=CCN5CC[C@]31[C@@H]54)C2 (stereo partly specified),0.126% [at 25.7 µM],–
CN(CCc1ccc(Nc2ncc(-c3cccnc3)s2)cc1)Cc1ccccc1,-3.77%,–
COC(=O)N[C@H](C(=O)N1[C@@H]2CC[C@@H](C2)[C@H]1c1nc2ccc(-c3ccc4c(c3)C(F)(F)c3cc(-c5cnc([C@@H]6CCC7(CC7)N6C(=O)[C@@H](NC(=O)OC)C(C)C)[nH]5)ccc3-4)cc2[nH]1)C(C)C,1.08% [at 25.7 µM],–
